Values joined by “and” are separate entries in the source; they are usually repeats but may differ in a detail not shown here. Identical values can stand only once. A structure can be active in one record and inactive in another. Active and inactive are the calls of the source. The calls were made as follows: active = hit-call score of the fitted dose curve at least 0.9, where 1 is the maximum; inactive = score below 0.9.

What is called AC50 is the concentration giving half of the maximal activity seen.

Read-out in the test: Intercellular Adhesion Molecule 1 (ICAM1), ICAM1 (gene 3383)
The test is described as follows: BSK_BF4T_ICAM1: BioMAP Diversity Plus: BF4T Assay for Intercellular Adhesion Molecule 1 (ICAM1) Biomarker Activity (AID 2284260). Particulars: primary human bronchial epithelial cells with fibroblasts. As for the experimental part: BSK_BF4T is a cell-based, multiplexed-readout assay that uses bronchial epithelial cells and dermal fibroblasts, a human vascular primary cell, with measurements taken at 24 hours after chemical dosing in a microplate: 96-well plate.BSK_BF4T_ICAM1 is an assay component measured in the BSK_BF4T assay. It measures ICAM-1 antibody related to regulation of gene expression using ELISA technology.Data from the assay component BSK_BF4T_ICAM1 was analyzed at the endpoint, BSK_BF4T_ICAM1, in the positive analysis fitting direction relative to DMSO as the negative control and baseline of activity. Using a type of binding reporter, gain or loss-of-signal activity can be used to understand protein changes. To generalize the intended target to other relatable targets, this assay endpoint is annotated to the 'cell adhesion molecules' intended target family, where the subfamily is 'Immunoglobulin CAM'.
The levels of cell surface (or secreted, indicated by the prefix "s") biomarker endpoints were measured by ELISA. Overt cytotoxicity to cells in confluent adherent cultures (all systems other than the BT system) was assessed by measuring total protein levels using sulforhodamine B (SRB) staining in parallel cultures at the time of biomarker measurements, indicated as SRB endpoints. For proliferation assays for adherent cell types, individual cell types are cultured at sub-confluence and relative cell numbers quantified by SRB staining at time points optimized for each system (48 h: 3C and CASM3C systems; 72 h: BT and HDF3CGF systems; 96 h: SAg system). SRB was performed by staining cells with 0.1% SRB after fixation with 10% TCA and reading wells at 560 nm.Viability and proliferation of PBMC (T cells) was quantified by Alamar Blue reduction for the SAg and BT systems. For PBMC viability (referred to as PBMC Cytotoxicity within the assay endpoint names), cells were plated (75,000/well in a 96-well plate) and then chemical samples added for 1 h before addition of activators, SEB and TSST-1 (20 ng/mL final concentration each). Cells were incubated for 90 h. Then, Alamar Blue (20 uL/well) (Invitrogen, Cat DAL1100) was added for 6 h, and the plates were read with a fluorescence microplate reader at 546/580 nm (excitation/emission). For PBMC proliferation, cells were plated and activated as above but incubated for only 16 h prior to addition of Alamar Blue. Plates were read after 6 h.
As for `COC(=O)C(F)(F)C(F)(F)OC(F)(C(F)(F)F)C(F)(F)OC(F)=C(F)F` (stereo not given), the result was inactive.

As for `O=C(O)C(F)(OC(F)(F)C(F)(F)C(F)(F)F)C(F)(F)F` (stereo not given), the outcome was inactive.

For `CC(O)C(F)(F)C(F)(F)F` (stereo not given), the outcome was inactive.

For `O=C(O)C(F)(F)OC(F)(F)C(F)(F)OC(F)(F)C(=O)O`, the outcome was inactive.

Consider `OCC(F)(F)OC(F)(F)C(F)(F)OC(F)(F)C(F)(F)OC(F)(F)F`, for which the result was inactive.

For the molecule `O=C(O)C(F)(F)OC(F)(F)C(F)(F)OC(F)(F)F`, the outcome was inactive.

For `FC(F)(F)C(F)(C(F)(F)F)C(F)(F)C(F)(F)CC1CO1` (stereo not given), the outcome was inactive.

As for `OCC(F)(F)OC(F)(F)C(F)(F)OC(F)(F)C(F)(F)OC(F)(F)CO`, the result was inactive and the AC50 was 26.9 µM (active).

Turning to `NC(=O)C(F)(F)C(F)(F)F`, the result was inactive.

Regarding `O=C(O)C(F)(F)C(F)(F)C(=O)O`, the result was inactive.

With `C=CC(=O)OCC(F)(F)C(F)F`, the AC50 is 13.9 µM (active) and 22.8 µM (active).

With `OCC(F)(F)OC(F)(F)C(F)(F)OC(F)(F)CO`, the outcome was inactive.

Consider `O=C(O)C=CC(F)(C(F)(F)F)C(F)(F)F`, for which the outcome was inactive.

Take `O=S(=O)(F)C(F)(F)C(F)(F)C(F)(F)C(F)(F)C(F)(F)C(F)(F)C(F)(F)C(F)(F)F`: the outcome was inactive.

These data come from PubChem BioAssay (EPA / NIEHS).
